Compounds with a hit are over-represented: about 5.5% of the library has one in this group of screens.
Coupling enz – inhibits coupling enzyme system, counter-screen for aldolase hits; coupling enzyme system counterscreen, AmpLite Red fluorescence; activity change, negative = inhibition, % at 58.2 µM, hits read low; 0.67% of 290,000 active; AID 2472; in the data active = activity change below about -30%
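Activity here indicates interference with the coupling reaction, not aldolase inhibition. Compounds at 57.5 uM final met coupling enzymes for 10 min at RT; substrate and AmpLite Red detection followed, with a 525/598 nm fluorescence read after 20 min.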
Giardia kill – kills Giardia lamblia | Giardia lamblia trophozoite viability | activity change, % at 7.66 µM, hits read low | 0.15% of 340,000 active | AID 540267; in the data active = activity change below about -80%; inconclusive = between about -30% and that limit;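 also: parasites exposed to compound for two days anaerobically before the ATP read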
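Compounds were tested on trophozoites seeded at 100 cells/well and held 48 hrs at 37 deg C anaerobically. An ATP-based luminescent kit measured the remaining live cells.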
Sfp inh – blocks B. subtilis Sfp PPTase activity; Potency, µM, hits mostly inhibitors; Biochemical Sfp PPTase activity, qHTS; Q9F4F7; 3.5% of 310,000 active;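 also: the enzyme is Sfp with the accession as filed and its product quenches rhodamine fluorescence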
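With Hepes-Na pH 7.6 buffer containing 10 mM MgCl2, Sfp (15 nM) modified BHQ-2-YbbR (12.5 uM) using rhodamine-CoA (5 uM). Two reads 30 minutes apart at 525/598 nm yielded each well's rate.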
ELG1 DNA repair – blocks ELG1-dependent DNA repair in HEK293T cells; HEK293T ELG1-luciferase reporter, luminescence, 16 h; DNA damage induced by 5-fluorouridine; AID 504467; 2.3% of 330,000 active; Potency, µM (titrated, usually from 46.1 µM), hits mostly inhibitors; also: nearly all actives have a fitted effect of over 55% in size
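Cells (2,000 per well) received 5-fluorouridine plus test compound or DMSO and were incubated 16 hr at 37 °C, 5% CO2. Luciferase activity was read by luminescence 30 min after ONE-Glo addition; signal suppression marked inhibition of damage-induced ELG1 function.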
Each line names hits and unclear results; the compound was inactive in the other large screens. Unless noted, calls follow the shape of the dose curve; as a rule, active = well fitted curve in the direction sought with a large enough effect; inconclusive = small, poorly fitted or top-dose-only effect, or another doubt; inactive = no such curve, though single readings can be large; an effect the other way counts as inactive or inconclusive.

COc1cc(/C=C/C(=O)c2cccs2)cc(OC)c1OC	Sfp inh inconclusive (no result: Giardia kill, ELG1 DNA repair)
CN1CCc2c(sc3c2C(=O)NC(c2cccs2)N3)C1 (stereo not given)	ELG1 DNA repair inconclusive
COc1ccc2c(c1C)CCC(C)(C#N)C2=O (stereo not given)	none (no result: Coupling enz, Sfp inh, ELG1 DNA repair)
CCN(CC(=O)NC1CCCC1)S(=O)(=O)c1ccc(F)cc1	none
COCCN=C1OC(=O)N2C(=O)C3=C4C(C[C@H]5C(=O)N(CC(=O)OC)C(=O)[C@H]5[C@H]4[C@@]12Cc1ccccc1)[C@H]1C(=O)N(CC(=O)OC)C(=O)[C@H]1[C@H]3C (stereo not given in full)	none (no result: Giardia kill, ELG1 DNA repair)
CCOC(=O)N1CCC(NC(=O)c2cc3c(C)nc4ccccc4c3o2)CC1	ELG1 DNA repair 13µM
CCN1CCN(CCC(=O)Nc2ccc(Br)cc2)CC1	Sfp inh inconclusive
O=C(COC(=O)c1ccc(S(=O)(=O)NCc2ccco2)cc1)Nc1ccccc1	none (no result: Coupling enz, Sfp inh)
Cc1ccc(S(=O)(=O)Nc2cccc3ncccc23)cc1	none
c1cncc(-c2ccc3ncnc(NCc4ccc5c(c4)OCO5)c3c2)c1	ELG1 DNA repair inconclusive (no result: Coupling enz, Sfp inh)
CCOc1ccc(CCNC(=O)COC(=O)c2ccc(OC)c(OC)c2OC)cc1OCC	ELG1 DNA repair 9.2µM
CC(C)(CS)C(=O)N1CCC[C@H]1C(=O)O	Sfp inh 22µM (no result: Giardia kill, ELG1 DNA repair)
COC(=O)C1=C(CSc2nc3c(cc2C#N)CN(C)CC3)OC(N)=C(C#N)C1c1ccccc1F (stereo not given)	Sfp inh 22µM
CCN(CC)S(=O)(=O)c1ccc(OC)c(NC(=O)c2cc([N+](=O)[O-])ccc2Cl)c1	ELG1 DNA repair inconclusive
c1ccc(C(c2ccccc2)N2CCC3(CCNCC3)CC2)cc1	none (no result: Giardia kill, ELG1 DNA repair)
O=C(Nc1ccccc1)C1=C(c2ccccc2)S(=O)(=O)CCS1(=O)=O	Sfp inh 13µM, ELG1 DNA repair inconclusive
CCOc1ccccc1N1CCN(C(=O)c2ccccc2SCC(=O)N2CCCC2)CC1	none (no result: Coupling enz)
CC(=O)Nc1cccc(C(=O)O)n1	Sfp inh inconclusive
O=C(O)c1ccc(C2CCCCC2)cn1	Coupling enz -49, Sfp inh inconclusive
COc1ccc2c(c1)c(CC(=O)Nc1ccc(C(C)=O)cc1)c(C)n2C(=O)c1ccc(Cl)cc1	Sfp inh inconclusive, ELG1 DNA repair 12µM
Cc1ccc(S(=O)(=O)c2nc(C(C)(C)C)oc2N2CCOCC2)cc1	Sfp inh 28µM
COc1ccccc1CN1CCC(n2nccc2NC(=O)CCCc2ccccc2)CC1	ELG1 DNA repair inconclusive (no result: Coupling enz)
Cc1cc(OC(C)C(=O)N2CCN(c3ccc(F)cc3)CC2)c2c(C)c(C)c(=O)oc2c1 (stereo not given)	none
COc1ccc(NS(=O)(=O)c2ccc3nc(COc4cccc5ccccc45)[nH]c3c2)cc1	ELG1 DNA repair 23µM
CN1CCN(c2nc(-c3cccs3)cs2)CC1	Sfp inh 56.2µM, ELG1 DNA repair inconclusive
Cc1cc(C)cc(Nc2nc3ccccc3c(=O)[nH]2)c1	none
COc1cc(C2(c3ccc(O)c(OC)c3)C(=O)Nc3c(C)cc(Br)cc32)ccc1O	none (no result: Coupling enz, Sfp inh, ELG1 DNA repair)
N#Cc1ccc(N2CCc3ccccc3C2)c([N+](=O)[O-])c1	Sfp inh 45µM
Cc1nn(CC(=O)N2CCC(N3CCCCC3)CC2)c(=O)c2c1sc1ccccc12	none
Cc1cnc(C(=O)OCC(=O)N2c3ccccc3NC(=O)C2(C)C)cn1	none
O=c1[nH]c2ccc(NC(=S)Nc3ccccc3Cl)cc2[nH]1	Sfp inh 50µM
CN1C2CCC1/C(=C/c1cccn1C)C(=O)/C2=C\c1cccn1C	Sfp inh inconclusive, ELG1 DNA repair inconclusive
CC(C)[C@H](NS(=O)(=O)c1ccc2c(c1)OCCO2)C(=O)OCC(=O)Nc1cc(Cl)ccc1Cl	ELG1 DNA repair 18µM
C=CCN(CC=C)S(=O)(=O)c1ccc(C(=O)Nc2nnc(CSC)o2)cc1	ELG1 DNA repair 18µM
COc1ccc(NC(=O)/C=C/c2ccc(C)o2)cc1S(=O)(=O)N1CCOCC1	Sfp inh 50.1µM, ELG1 DNA repair inconclusive
CCn1cc(S(=O)(=O)Nc2cc(C(=O)OC)ccc2C)cn1	none (no result: Coupling enz)
Cc1c(NC(=O)Nc2cccs2)cccc1[N+](=O)[O-]	Sfp inh 50µM, ELG1 DNA repair inconclusive
COc1ccc(OC)c(NC(=O)c2c(NCc3cccs3)sc3c2CCCC3)c1	none (no result: Coupling enz, Sfp inh, ELG1 DNA repair)
COC(=O)c1ccc(-n2c(CCC(=O)O)ccc2-c2ccc(C)cc2)cc1	Giardia kill inconclusive
CC(=O)Nc1ccc(NC(=O)CSc2nccn2Cc2ccccc2)cc1	ELG1 DNA repair 21µM
Cc1ccc(-c2csc(NC(=O)C3CSC4(C)CCC(=O)N34)n2)cc1 (stereo not given)	ELG1 DNA repair inconclusive (no result: Coupling enz, Sfp inh)
Oc1cc2ccccc2cc1-c1n[nH]c(=S)n1Cc1ccco1	Sfp inh 22µM
CC1CCCC(NC(=O)c2ccc(F)c(S(=O)(=O)N3CCOCC3)c2)C1C (stereo not given)	none (no result: Coupling enz, Sfp inh)
COc1ccc(/C=N/Nc2nncn2N)cc1Br	none
O=C(O)c1ccc2cccnc2n1	Coupling enz -39
Cc1ccc(-c2nn(-c3ccccc3)cc2CN(Cc2ccccc2)C(=O)c2ccco2)o1	Sfp inh 18µM, ELG1 DNA repair 18µM
CC(=NNC(=O)c1cccc(S(=O)(=O)N2CCOCC2)c1)c1ccc(Cl)cc1	none (no result: Coupling enz, Sfp inh)
CN(CCCC(=O)NCc1ccc2c(c1)OCO2)S(=O)(=O)c1ccc([N+](=O)[O-])cc1	none
COc1cc(OC)cc(C(=O)NCCNc2nc3cc(C)cc(C)c3cc2C#N)c1	ELG1 DNA repair 16µM
O=C(O)CCC(=O)Nc1sc2c(c1C(=O)Nc1cccc3ccccc13)CCCCC2	Sfp inh 50µM
CCn1c(SCC(=O)Nc2nc(C)cs2)nnc1-c1ccoc1C	ELG1 DNA repair inconclusive
Cc1ccc(/C=C2/NC(=O)N(c3ccccc3)C2=O)o1	Sfp inh 25.1µM, ELG1 DNA repair inconclusive
COc1ccc(Sc2nc(-c3ccccn3)ncc2OC)cc1	ELG1 DNA repair 14.6µM
O=C(C1=C(c2ccccc2)C(=O)c2ccccc2C1=O)c1ccccc1	Coupling enz -62, Giardia kill inconclusive, ELG1 DNA repair 6.5µM
